Measured values from PubChem BioAssay (NCI).
This is part of a sample that, as a whole, favours compounds with a hit. Of some 83,000 tested, about 20% had one in any assay.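 The test compound was applied at a single concentration to cells in 96-well plates for 48 hours, and percent growth was recorded.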 Active and inactive are the calls of the source. Rule for the calls: active = growth percent below 10; inactive = the rest.

Key:
Assay in all cases: NCI-60 one-dose screen, 48 h (100 = growth as untreated, 0 = no growth, -100 = all killed)
Details in all cases: 10 µM unless noted
NCI-H23 lung = system: NCI-H23 lung
NCI-H226 lung = system: NCI-H226 lung
NCI-H322M lung = system: NCI-H322M lung
HOP-62 NSCLC = system: HOP-62 NSCLC
NCI-H460 lung = system: NCI-H460 lung
HOP-92 NSCLC = system: HOP-92 NSCLC
NCI-H522 lung = system: NCI-H522 lung
A549/ATCC NSCLC = system: A549/ATCC NSCLC
786-0 renal = system: 786-0 renal
COLO 205 colon = system: COLO 205 colon
DU-145 prostate = system: DU-145 prostate
K-562 leukemia = system: K-562 leukemia
MALME-3M melanoma = system: MALME-3M melanoma
MDA-MB-231 breast = system: MDA-MB-231 breast
RXF 393 renal = system: RXF 393 renal
SF-268 CNS = system: SF-268 CNS
SF-295 CNS = system: SF-295 CNS
SF-539 CNS = system: SF-539 CNS
UACC-257 melanoma = system: UACC-257 melanoma
M14 melanoma = system: M14 melanoma

Measured: growth

CC(C)[C@@H]1NC(=O)[C@]2(C)CSC(=N2)c2ccnc(c2)CNC(=O)C[C@@H](/C=C/CCS)OC1=O
inactive: NCI-H23 lung 12.6% | NCI-H226 lung 11.8% | DU-145 prostate 10.5% | MALME-3M melanoma 14.6% | MDA-MB-231 breast 11.5% | SF-268 CNS 13% | SF-539 CNS 17.2%
active: NCI-H322M lung 4.39% | HOP-62 NSCLC 6.46% | NCI-H460 lung 9.2% | HOP-92 NSCLC -16.5% | NCI-H522 lung -18.4% | A549/ATCC NSCLC -1.52% | 786-0 renal 6.38% | COLO 205 colon -70.3% | K-562 leukemia 6.95% | RXF 393 renal -61.7% | SF-295 CNS -1.44% | UACC-257 melanoma -25% | M14 melanoma 8.55%

O=c1nc(N2CCOCC2)oc2c(-c3cccc4ccccc34)cccc12
inactive: NCI-H23 lung 89.3% | NCI-H226 lung 66.6% | NCI-H322M lung 90.8% | HOP-62 NSCLC 80.8% | NCI-H460 lung 110% | HOP-92 NSCLC 60.1% | NCI-H522 lung 82% | A549/ATCC NSCLC 85.6% | 786-0 renal 74.4% | COLO 205 colon 103% | DU-145 prostate 97.7% | K-562 leukemia 90.1% | MALME-3M melanoma 75.2% | MDA-MB-231 breast 93.5% | RXF 393 renal 61.1% | SF-268 CNS 80.6% | SF-295 CNS 89.2% | SF-539 CNS 85% | UACC-257 melanoma 96.5% | M14 melanoma 93.2%

CCC1S/C(=N\N=C(/C)c2ccco2)N(c2ccccc2)C1=O (stereo not given)
inactive: NCI-H23 lung 98.8% | NCI-H226 lung 122% | NCI-H322M lung 66.8% | HOP-62 NSCLC 106% | NCI-H460 lung 93.8% | HOP-92 NSCLC 40.6% | NCI-H522 lung 74.7% | A549/ATCC NSCLC 104% | 786-0 renal 96.9% | COLO 205 colon 117% | DU-145 prostate 123% | K-562 leukemia 120% | MALME-3M melanoma 79.6% | MDA-MB-231 breast 118% | RXF 393 renal 103% | SF-268 CNS 100% | SF-295 CNS 123% | SF-539 CNS 107% | UACC-257 melanoma 109% | M14 melanoma 138%

O=C(Nc1ccc(-n2cc(-c3ccncc3)c(-c3ccc(O)c(Cl)c3)n2)cc1)Nc1ccc(Cl)c(C(F)(F)F)c1
inactive: NCI-H23 lung 16.2% | NCI-H226 lung 50.2% | NCI-H322M lung 27.3% | HOP-62 NSCLC 28.3% | A549/ATCC NSCLC 16.7% | COLO 205 colon 41.3% | DU-145 prostate 29.5% | K-562 leukemia 17.1% | MALME-3M melanoma 13.3% | SF-268 CNS 18.4% | SF-539 CNS 13.7% | UACC-257 melanoma 47.5%
active: NCI-H460 lung -1.85% | HOP-92 NSCLC -22.9% | NCI-H522 lung 9.38% | 786-0 renal -31.5% | MDA-MB-231 breast -39.7% | RXF 393 renal -74.4% | SF-295 CNS -10.3% | M14 melanoma 7.1%

CN1CCN(CC(O)COc2c(Br)c(Br)c(Br)c3c2OC(C)(C)C3)CC1 (stereo not given)
inactive: NCI-H23 lung 82.4% | NCI-H226 lung 99.2% | NCI-H322M lung 73% | HOP-62 NSCLC 16.4% | NCI-H460 lung 23% | NCI-H522 lung 42.6% | A549/ATCC NSCLC 63.6% | 786-0 renal 11.8% | DU-145 prostate 89.9% | MDA-MB-231 breast 49.7% | RXF 393 renal 29.4% | SF-268 CNS 63.8% | SF-295 CNS 38.7% | SF-539 CNS 58.3% | UACC-257 melanoma 99.9%
active: HOP-92 NSCLC -3.44% | COLO 205 colon -45.3% | K-562 leukemia -16.5% | MALME-3M melanoma -36.9% | M14 melanoma -53.5%

O=C(NCCNc1nccc(-c2c(-c3cccc(O)c3)nc3sccn23)n1)Nc1cc(C(F)(F)F)cc(C(F)(F)F)c1
inactive: NCI-H23 lung 90.9% | NCI-H226 lung 101% | NCI-H322M lung 87% | HOP-62 NSCLC 118% | NCI-H460 lung 51.8% | HOP-92 NSCLC 74.4% | NCI-H522 lung 69.5% | A549/ATCC NSCLC 57.7% | 786-0 renal 82% | COLO 205 colon 45.1% | DU-145 prostate 97.1% | K-562 leukemia 72.7% | MALME-3M melanoma 60.5% | MDA-MB-231 breast 41.4% | RXF 393 renal 41.4% | SF-268 CNS 69.4% | SF-295 CNS 66.7% | SF-539 CNS 96.5% | UACC-257 melanoma 57% | M14 melanoma 21.4%

COc1cc(C(=O)C[n+]2ccccc2)ccc1OC(C)=O
inactive: NCI-H23 lung 106% | NCI-H226 lung 96.3% | NCI-H322M lung 106% | HOP-62 NSCLC 94.6% | NCI-H460 lung 99% | HOP-92 NSCLC 91.5% | NCI-H522 lung 98% | A549/ATCC NSCLC 98.3% | 786-0 renal 90.9% | COLO 205 colon 104% | DU-145 prostate 106% | K-562 leukemia 101% | MALME-3M melanoma 105% | MDA-MB-231 breast 102% | RXF 393 renal 92% | SF-268 CNS 98.4% | SF-295 CNS 97.4% | SF-539 CNS 94.3% | UACC-257 melanoma 95.4% | M14 melanoma 94.9%

COc1cc(NC(=O)C#Cc2ccccc2)c(OC)cc1Cl
inactive: NCI-H23 lung 57.8% | NCI-H226 lung 64.7% | NCI-H322M lung 93.2% | HOP-62 NSCLC 77.6% | NCI-H460 lung 17.8% | HOP-92 NSCLC 78.5% | NCI-H522 lung 39.2% | A549/ATCC NSCLC 59.5% | 786-0 renal 35.1% | COLO 205 colon 64.6% | DU-145 prostate 83.6% | K-562 leukemia 20.6% | MALME-3M melanoma 61.4% | MDA-MB-231 breast 26.6% | RXF 393 renal 83.5% | SF-268 CNS 39.8% | SF-295 CNS 75.1% | SF-539 CNS 66.6% | UACC-257 melanoma 89.2% | M14 melanoma 49.8%
